# Data as given in PubChem BioAssay AID652010 (The Scripps Research Institute Molecular Screening Center, 2013).
# The campaign covered roughly 370,000 compounds. About 4,100 (1.1%) were called active. For the sample, actives were picked, then their nearest neighbours and some compounds at random. Unmarked numbers belong to inactive results.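 Rule for the calls: active = inhibition above the mean over all tested compounds plus 3 SD (cut at about 3.6% in these data); inactive = the rest.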
# Assay: relief of DAX-1 repression of SF-1 activity – cell-based, luminescence, SF-1 (NR5A1), full-length DAX-1, primary screen (AID 652010);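 note: 0% = DAX-1 cells with DMSO and 100% = cells lacking DAX-1 with DMSO; higher inhibition means more luminescence from relief of DAX-1 repression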
# Details: HEK293T StAR-luciferase reporter, SF-1/DAX-1 repression relief; at 6.8 µM; active compounds read high
row,Structure (SMILES),inhibition
1,O=C(COc1ccc(Cl)cc1)N1CCN(S(=O)(=O)c2ccc(Cl)cc2)CC1,-0.62%
2,O=C(NCC(=O)N1CCCCCCC1)c1ccccc1Cl,-0.28%
3,Cc1ccc(C2=CCN(C)C(=O)N2c2ccc(Cl)cc2)cc1,-0.53%
4,CC(C)Cc1cc(C(=O)NCCc2ccccc2)no1,4.87% (active)
5,O=C(CN1CCCc2ccccc21)NCc1ccc(F)cc1,-0.22%
6,Cc1ccc(NC(=O)C2(N3CCC3=O)CCCCC2)cc1,-0.08%
7,c1ccc(Cc2c(-c3ccco3)nc3c4ccccc4ccn23)cc1,5.34% (active)
8,Cc1ccc2nc(-c3ccc(NC(=O)CN(C)S(=O)(=O)c4ccccc4)cc3)sc2c1,3.65% (active)
9,COc1ccc(C(CNC(=O)c2cccc(NS(=O)(=O)c3ccc(C)c(F)c3)c2)N2CCCC2)cc1 (stereo not given),2.54%
10,COc1ccccc1C(=O)NCCC(=O)NCC(c1ccco1)N1CCCCC1 (stereo not given),0.45%
11,Nn1c(SCC(=O)Nc2cccc3ccccc23)nnc1-c1cc(-c2ccc(F)cc2)n[nH]1,-0.54%
12,CN(CCc1ccccc1)C(=O)Cn1nc(-c2ccccc2)ccc1=O,-1.5%
13,O=C(NCCc1ccccc1)Oc1ccc(Cl)cc1,0.42%
14,CCN(CC(=O)Nc1c(F)cccc1F)C(=O)c1ccc(-c2ccccc2)cc1,0.8%
15,COc1ccc(Nc2ncc(F)c(N3CCOCC3)n2)cc1,4.78% (active)
16,CSc1ccccc1NC(=O)c1cc(C2CC2)on1,3.85% (active)
17,O=C(COC(=O)/C=C/c1ccc2c(c1)OCO2)NC1CCS(=O)(=O)C1 (stereo not given),0.14%
18,COc1ccccc1CN(C)C(=O)c1cc2ccccc2o1,-0.34%
19,O=C(CSc1nnc(-c2cccc(Cl)c2)n1Cc1ccco1)Nc1ccc(OCc2ccccc2)cc1,-2.28%
20,O=C(Nc1ccc(N2CCN(C(=O)c3ccccc3)CC2)c(Cl)c1)c1cccnc1,-1.45%
21,C#CCN1CC(C)/C(=N/O)CC1C (stereo not given),0.13%
22,Cc1cc(C(=O)NN=C/C=C/c2ccco2)n[nH]1,0.49%
23,Cc1ccc(-c2nc(C3CCCN(S(=O)(=O)c4ccc(Br)s4)C3)no2)cc1 (stereo not given),0.62%
24,COc1cc2c(cc1OC)/C(=C/C(=O)c1ccc(NC(C)=O)cc1)NCC2,-0.03%
25,CSc1ncnc2c1ncn2CCCNCc1cccs1,0.19%
26,O=C(N[C@H](Cc1ccccc1)C(=O)N1CCCN(Cc2cccs2)CC1)[C@H]1O[C@@H](n2ccc(=O)[nH]c2=O)[C@H](O)[C@@H]1O,1.64%
27,N#Cc1ccc(CSc2nnc3ccccn23)cc1,-0.37%
28,Cc1ccc(Cn2cc(CN3[C@@H](CC(C)C)COc4ccc(Cl)cc4S3(=O)=O)nn2)cc1,0.88%

row,Structure (SMILES),inhibition
1,Cc1ccc(C)c(NC(=O)CCS(=O)(=O)c2ccccc2)c1,0.88%
2,CCc1ccc(NC(=O)N2CCc3ccccc3C2)cc1,6% (active)
3,CCOc1ccc(NS(=O)(=O)c2ccc(C(=O)NCC(c3ccccc3OC)N3CCCC3)cc2)cc1 (stereo not given),1.1%
4,COc1ccccc1Oc1ccc(N/C=C2/CCCC2=O)cc1,0.78%
5,O=C(NCCc1c[nH]c2ccccc12)OCc1cn(-c2c(F)cccc2F)nn1,-0.6%
6,COC(=O)C1=C(C(=O)OC)C2C=C(C(C)C)C1C(=O)C2(C)O (stereo not given),2.32%
7,Cc1cc(C)c(C)c(S(=O)(=O)N2CCN(C(=O)c3ccc4c(=O)n5c(nc4c3)CCC5)CC2)c1C,5.04% (active)
8,CN1CCN(S(=O)(=O)c2ccc(NC(=O)C3CCCO3)cc2)CC1 (stereo not given),-0.58%
9,CCc1c(-c2ccccc2OC)ncn1CCc1ccccc1OC,-2.14%
10,Cc1cc(NS(=O)(=O)c2ccc(NC(=O)CSc3nnc(-c4ccc(C(C)(C)C)cc4)n3Cc3ccco3)cc2)nc(C)n1,0.36%
11,O=C(NC(=S)Nc1ccccc1C(=O)O)c1ccc(-c2ccc(Br)cc2)o1,-0.57%
12,Cc1ccsc1C(=O)NCCc1ccco1,4.3% (active)
13,O=S(=O)(Oc1ccccc1C(=S)N1CCOCC1)c1ccc(Cl)cc1,3.63% (active)
14,CCN(C(=O)[C@@H](C1CC1)[C@@H](O)c1ccc2ccccc2c1)c1ccccc1,-0.4%
15,Cc1c(C(C)c2ccccc2O)[nH]c2ccccc12 (stereo not given),-1.62%
16,CC1CC(C)CN(CCC(=O)Nc2ccc3c(c2)CCC3)C1 (stereo not given),-0.49%
17,C=CCN(CC=C)C(=O)CN1C(=O)c2ccccc2C1=O,-0.48%
18,CCCCCN1CCCCC(NC(=O)C(C)CCC)C1=O (stereo not given),0.06%
19,Clc1ccc(-n2c(COc3ccccc3)nnc2SCc2nc3ccccc3[nH]2)cc1,0.06%
20,Cc1[nH]nc2c1C(c1ccc(Br)cc1)NC2=O (stereo not given),-0.04%
21,Brc1ccc(COCCc2cn(Cc3ccccc3)c3ccccc23)cc1,1.27%
22,Cc1ccc(C(=O)C2CCN(CC(=O)NCCC(C)C)CC2)cc1,-0.3%
23,COc1ccc(-c2csc(Cc3nc(O)cs3)n2)cc1,4.06% (active)
24,COc1ccc(-c2ccc3c(n2)CCCN3S(=O)(=O)c2ccc(C)cc2)cc1,-0.47%
25,CN(CC(=O)Nc1ccc(C(N)=O)cc1)S(=O)(=O)c1ccc2c(c1)OCCO2,-0.16%
26,CC(=O)c1ccc(NC(=O)c2cc(-c3cccs3)on2)cc1,0.84%
27,CCOC(=O)[C@]12CCCC=C1N(CCCOC)C(=O)[C@@H]2CC(=O)N1CCOCC1,-0.49%
